Source: PubChem
This excerpt belongs to a sample that is enriched for hits.
Sm TGR inh: blocks Schistosoma mansoni thioredoxin glutathione reductase. purified TGR, DTNB reduction, TNB absorbance 405 nm. Potency, µM (titrated, usually from 114 µM), inactives show at the top dose activity change, negative = inhibition, hits mostly inhibitors. 360,000 compounds, 3% hits. AID 485364; note: potency is the fitted concentration of half-maximal effect; % is set by controls: 0 for no effect and ±100 for the full control effect; nearly all actives have a fitted effect of over 60% in size
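First, TGR (20 nM dispensed) and NADPH were mixed with compound. Second, a 15 min room-temperature incubation followed. Third, further NADPH and then DTNB were added to start the reaction. Finally, TNB absorbance was monitored kinetically.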
LmPK inh: blocks Leishmania mexicana pyruvate kinase activity | Q27686 | purified LmPK, Kinase-Glo ATP luminescence, 1 h | Potency, µM (highest dose often 57.5 µM), without a hit: top-dose activity change, negative = inhibition, usual class: inhibitors | 290,000 compounds, 0.37% hits | AID 1721; note: potency is the fitted concentration of half-maximal effect; % is set by controls: 0 for no effect and ±100 for the full control effect
Target sequence (Q27686 whole entry, looked up): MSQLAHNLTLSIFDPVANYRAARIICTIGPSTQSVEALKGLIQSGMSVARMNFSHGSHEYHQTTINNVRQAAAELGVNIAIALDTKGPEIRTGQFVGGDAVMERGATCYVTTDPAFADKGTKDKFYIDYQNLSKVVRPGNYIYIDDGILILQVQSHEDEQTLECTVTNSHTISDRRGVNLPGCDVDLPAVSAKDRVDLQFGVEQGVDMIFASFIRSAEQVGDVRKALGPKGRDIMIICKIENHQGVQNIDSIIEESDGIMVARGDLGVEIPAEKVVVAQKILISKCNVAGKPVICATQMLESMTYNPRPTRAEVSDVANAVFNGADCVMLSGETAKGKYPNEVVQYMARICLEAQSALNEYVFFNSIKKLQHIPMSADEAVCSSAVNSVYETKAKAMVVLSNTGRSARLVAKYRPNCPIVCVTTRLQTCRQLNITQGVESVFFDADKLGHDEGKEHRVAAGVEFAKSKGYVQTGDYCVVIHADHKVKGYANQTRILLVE
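Purified LmPK (0.1 nM) with 0.5 mM PEP and 0.1 mM ADP in imidazole buffer pH 7.2 with MgCl2/KCl, 1 h at room temperature. ATP formed was read by luciferase luminescence and normalized to no-enzyme and uninhibited controls.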
Cycloheximide cs: affects cycloheximide protein synthesis inhibition readout, counter-screen. cell reporter, cycloheximide protein synthesis inhibition counterscreen. max response, %. 300,000 compounds, 12% hits. AID 2314; in the data active = max response mostly above about 13%, no sharp cut-off; inactive = mostly below about 14%; note: read at 38.3 µM for the half of the compounds with a filed dose; 0% is about no effect
Shiga toxin inh: blocks Shiga toxin action in Vero cells; Vero cells, Shiga toxin protein synthesis inhibition reporter; inhibition, % at 38.7 µM; 290,000 compounds, 9.2% hits; AID 2315; in the data active = inhibition mostly above about 28%, no sharp cut-off; inactive = mostly below about 43%; note: 0% is about no effect
Giardia FBPA inh-1: Giardia lamblia aldolase inhibition. 290,000 compounds, 0.71% hits. purified Giardia FBPA. Potency, µM (series often up to 59.6 µM), without a hit: at the top dose activity, negative = inhibition, hits mostly inhibitors. A8B2U2; note: potency is the fitted concentration of half-maximal effect; % is set by controls: 0 for no effect and ±100 for the full control effect; nearly all actives have a fitted effect of over 55% in size
Target sequence (A8B2U2 whole entry, looked up): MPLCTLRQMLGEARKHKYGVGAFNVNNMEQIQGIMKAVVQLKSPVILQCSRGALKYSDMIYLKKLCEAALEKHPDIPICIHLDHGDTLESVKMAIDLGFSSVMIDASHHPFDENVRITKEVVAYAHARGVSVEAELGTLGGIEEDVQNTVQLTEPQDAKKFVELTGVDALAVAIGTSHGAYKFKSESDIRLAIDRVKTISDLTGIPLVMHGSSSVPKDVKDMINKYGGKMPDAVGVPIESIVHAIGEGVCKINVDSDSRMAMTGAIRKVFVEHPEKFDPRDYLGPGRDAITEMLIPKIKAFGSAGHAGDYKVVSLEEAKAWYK
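40 nM FBPA preincubated 10 min at RT with compound (up to 57.5 uM final), then substrate plus GAPDH/TPI/NAD/arsenate coupling and diaphorase/resazurin added. Fluorescence read after 20 min at RT, 525/598 nm.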
TbPYK inhibitor: T. brucei pyruvate kinase inhibition; Potency, µM (series often up to 76.8 µM), without a hit: top-dose activity, negative = inhibition, usual class: inhibitors; TbPYK enzyme, Kinase-Glo Plus ATP luminescence, 45 min; Q57TT1; 410,000 compounds, 0.12% hits; note: potency is the fitted concentration of half-maximal effect; % is set by controls: 0 for no effect and ±100 for the full control effect; nearly all actives have a fitted effect of over 50% in size
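Luminescence from Kinase-Glo Plus, added after a 45-minute room-temperature reaction, served as the end-point read-out. The enzyme and substrate were preincubated with compound before ADP (130 uM final) initiated turnover. Concentration-effect curves came from normalized qHTS data.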
Giardia growth: inhibitors of Giardia lamblia growth; shares compounds with Giardia FBPA inh-1; Giardia lamblia trophozoite growth inhibition; Potency, µM (titrated, usually from 57.5 µM), for the others: at the highest dose activity change, negative = inhibition, actives largely listed as inhibitors; 1,500 compounds, 5% hits; AID 2785;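 note: potency is the fitted concentration of half-maximal effect; trophozoites exposed to compound for 48 h at 37 °C; % is set by controls: 0 for no effect and ±100 for the full control effect; nearly all actives have a fitted effect of over 70% in size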
Mammalian tox: mammalian cytotoxicity of Giardia aldolase inhibitor hits; shares compounds with Giardia FBPA inh-1; mammalian cell viability counter-screen, qHTS; Potency, µM (titrated, usually from 57.5 µM), without a hit: top-dose viability change, negative = toxicity, hits mostly inhibitors; 1,500 compounds, 4% hits;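 note: Chinese hamster ovary cells used as mammalian cytotoxicity surrogate; viability measured as cellular ATP by luminescence; potency is the fitted concentration of half-maximal effect; compound exposure lasted 48 h before reading; % is set by controls: 0 for no effect and ±100 for the full control effect; nearly all actives have a fitted effect of over 60% in size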
Giardia FBPA inh-2: confirmation of Giardia fructose-bisphosphate aldolase inhibitors. purified Giardia aldolase enzyme activity, qHTS. Potency, µM (doses to about 57.5 µM), inactives show at the highest dose activity change, negative = inhibition, hits mostly inhibitors. shares compounds with Giardia FBPA inh-1. 1,500 compounds, 5% hits; note: potency is the fitted concentration of half-maximal effect; % is set by controls: 0 for no effect and ±100 for the full control effect; nearly all actives have a fitted effect of over 45% in size
Rabbit aldolase: selectivity test for Giardia aldolase inhibitors: rabbit aldolase | shares compounds with Giardia FBPA inh-1 | Rabbit muscle FBPA enzyme inhibition, selectivity counter-screen | Potency, µM (doses to about 57.5 µM), without a hit: top-dose activity, negative = inhibition, hits mostly inhibitors | 1,500 compounds, 4% hits; note: potency is the fitted concentration of half-maximal effect; % is set by controls: 0 for no effect and ±100 for the full control effect; nearly all actives have a fitted effect of over 60% in size
GAPDH counter: GAPDH inhibition flagged for Giardia aldolase hits; Potency, µM (series often up to 57.5 µM), without a hit: top-dose activity change, negative = inhibition, actives largely listed as inhibitors; 1,500 compounds, 6% hits; shares compounds with Giardia FBPA inh-1; AID 2795; GAPDH coupling enzyme counterscreen, biochemical, qHTS; note: potency is the fitted concentration of half-maximal effect; % is set by controls: 0 for no effect and ±100 for the full control effect; nearly all actives have a fitted effect of over 55% in size
An asterisk follows results filed as active; [ ] = dose if it differs, or a comment. Unless noted, calls come from the whole dose curve; as a rule, active = well fitted curve in the direction sought with a large enough effect; inconclusive = small, poorly fitted or top-dose-only effect, or another doubt; inactive = no such curve, though single readings can be large; an effect the other way counts as inactive or inconclusive.

Results for Cn1cnc([N+](=O)[O-])c1Sc1ncccc1N ?
Sm TGR inh: inconclusive; LmPK inh: 5%; Cycloheximide cs: 0; Shiga toxin inh: -14; Giardia FBPA inh-1: 18µM*; TbPYK inhibitor: -3%; Giardia growth: 27%; Mammalian tox: 3%; Giardia FBPA inh-2: 1%; Rabbit aldolase: 6%; GAPDH counter: -18%

How did CCOc1ccc(C(=S)N2CCN(C)CC2)cc1 do in these assays?
Sm TGR inh: 3%; LmPK inh: -4%; Cycloheximide cs: -1; Shiga toxin inh: 24; Giardia FBPA inh-1: 18µM*; TbPYK inhibitor: inconclusive; Giardia growth: -24%; Mammalian tox: -8%; Giardia FBPA inh-2: -5%; Rabbit aldolase: 1%; GAPDH counter: 1%

Results for COC(=O)/C=C1\S/C(=N\N=C\CC(=O)OC)NC1=O ?
Sm TGR inh: -8%; LmPK inh: 1%; Cycloheximide cs: -2; Shiga toxin inh: -5; Giardia FBPA inh-1: 16µM*; TbPYK inhibitor: -8%; Giardia growth: 19%; Mammalian tox: 14%; Giardia FBPA inh-2: -6%; Rabbit aldolase: 3%; GAPDH counter: -11%

How did N#CC(C#N)=C(C#N)c1ccc(Nc2ccccc2)cc1 do in these assays?
Sm TGR inh: 2.8µM*; LmPK inh: -27%; Cycloheximide cs: -1; Giardia FBPA inh-1: 22µM*; TbPYK inhibitor: -5%; Giardia growth: inconclusive; Mammalian tox: -8%; Giardia FBPA inh-2: -17%; Rabbit aldolase: -8%; GAPDH counter: -18%

Results for CCC1(C)Cc2ccccc2-c2nc(NN)[nH]c(=O)c21 (stereo not drawn) ?
Sm TGR inh: 26%; LmPK inh: 4%; Cycloheximide cs: -2; Shiga toxin inh: -4; Giardia FBPA inh-1: 22µM*; TbPYK inhibitor: 1%; Giardia growth: 23%; Mammalian tox: 2%; Giardia FBPA inh-2: 1%; Rabbit aldolase: -23%; GAPDH counter: -27%

How did CN(C)c1ncc2nc(-c3cccc(C#N)c3)c(=O)n(C[C@H]3CCCO3)c2n1 do in these assays?
Giardia FBPA inh-1: -1%

Results for COc1ccccc1OCC(=O)Nc1ccc(-c2nnc(-c3ccco3)o2)cc1 ?
Sm TGR inh: -6%[57.1 µM]; LmPK inh: 1%; Cycloheximide cs: 2; Shiga toxin inh: -20; Giardia FBPA inh-1: 2%; TbPYK inhibitor: -4%

Results for Cc1ccc(N2CC(C(=O)OCc3nc(N)nc(Nc4ccccc4C)n3)CC2=O)cc1 (stereo not drawn) ?
Sm TGR inh: 0%; TbPYK inhibitor: 1%

Results for CCN1CCN(C(=S)c2ccc(OC)cc2)CC1 ?
Sm TGR inh: 2%; LmPK inh: 5%; Cycloheximide cs: -1; Shiga toxin inh: -4; Giardia FBPA inh-1: 4.5µM*; TbPYK inhibitor: -30%; Giardia growth: 3%[38.3 µM]; Mammalian tox: 1%; Giardia FBPA inh-2: -5%; Rabbit aldolase: 3%; GAPDH counter: -8%

What do the screens show for `Cc1cc(=O)[nH]c(SCC(=O)c2ccc(O)c(O)c2)n1`?
Sm TGR inh: 18µM*; LmPK inh: 16%; Cycloheximide cs: -1; Shiga toxin inh: 8; Giardia FBPA inh-1: 8.9µM*; TbPYK inhibitor: -4%; Giardia growth: inconclusive; Mammalian tox: 12%; Giardia FBPA inh-2: inconclusive; Rabbit aldolase: -27%; GAPDH counter: -4%

How did NS(=O)(=O)c1ccc(-c2ccc(/C=C3\NC(=S)NC3=O)o2)cc1 do in these assays?
Sm TGR inh: 8.9µM*; LmPK inh: -2%; Cycloheximide cs: -2; Shiga toxin inh: -6; Giardia FBPA inh-1: 16µM*; TbPYK inhibitor: inconclusive; Giardia growth: inconclusive; Mammalian tox: 1%; Giardia FBPA inh-2: -25%; Rabbit aldolase: -15%; GAPDH counter: -7%

What do the screens show for `Cc1cc(C)c(C)c(OCc2nc(-c3cccnc3)no2)c1`?
Sm TGR inh: -1%; LmPK inh: -6%; Cycloheximide cs: -2; Shiga toxin inh: 2; Giardia FBPA inh-1: 4%

Results for Cc1ccc(S(=O)(=O)N2CCN(C(=O)CCC(=O)NCc3ccc(F)cc3)CC2)cc1 ?
Sm TGR inh: 6%; LmPK inh: -1%; Cycloheximide cs: -5; Shiga toxin inh: 2; Giardia FBPA inh-1: 7%; TbPYK inhibitor: -5%

Results for COc1ccccc1NC(=O)CSc1nnc(-c2ccco2)n1N ?
Sm TGR inh: inconclusive; LmPK inh: -3%; Cycloheximide cs: -8; Shiga toxin inh: -1; Giardia FBPA inh-1: -3%; TbPYK inhibitor: -5%

What do the screens show for `O=C(/C=C/c1ccc(Cl)cc1)NC(=S)N1C[C@H]2C[C@H](C1)c1cccc(=O)n1C2`?
Sm TGR inh: -5%; LmPK inh: -3%; Cycloheximide cs: -4; Shiga toxin inh: -6; Giardia FBPA inh-1: 7.1µM*; TbPYK inhibitor: -9%; Giardia growth: -22%; Mammalian tox: 15%; Giardia FBPA inh-2: 4%; Rabbit aldolase: 5%; GAPDH counter: 4%

How did COCc1nnc(NC(=O)c2ccc(S(=O)(=O)N3CCCc4ccccc43)cc2)o1 do in these assays?
Sm TGR inh: -14%; LmPK inh: -5%; Cycloheximide cs: 7; Shiga toxin inh: -8; Giardia FBPA inh-1: 18µM*; TbPYK inhibitor: 0%; Giardia growth: 1%[10.4 µM]; Mammalian tox: -12%; Giardia FBPA inh-2: -2%; Rabbit aldolase: 11%; GAPDH counter: 0%

How did Cc1cccc(NC(=O)c2cnc3sc(N4CCCC4)nn3c2=O)c1C do in these assays?
Sm TGR inh: 22%; TbPYK inhibitor: 2%

Results for COc1ccccc1C(=O)c1cn(CC(=O)Nc2ccccc2F)c2nc(C)ccc2c1=O ?
Sm TGR inh: 8%; TbPYK inhibitor: 3%
